# Measurements taken from the supplement of paper PMC4466140.
# B1: unnamed (peptide)
# chain: ISRRRLPVIMHRLKM
# B2: unnamed (peptide)
# chain: QHQQRQPKRPKRYSL
# B3: unnamed (peptide)
# chain: NPNRRAPRRPLSTQH
# Target: AgAbp1
# Assay: SPOT peptide array binding signal intensity (averaged, normalized) (arbitrary units (background-subtracted, floor 0; scale differs between SH3 domains)); higher = stronger binding of the SH3 domain to the peptide
# Outline: (§1)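 Peptides were synthetic 15-mers on cellulose membranes, with every cysteine replaced by serine. They were incubated overnight at 4°C with GST-SH3 domains from four yeast species at 10 μg/ml in TBS-based blocking buffer. Binding signal, the replicate-averaged normalized and background-subtracted spot intensity, is in arbitrary units that differ between domains.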
row,Binder,SPOT peptide array binding signal intensity
1,B1,138
2,B2,147
3,B3,134

# Target: AgBbc1
# Assay: as above
# Outline: as §1
row,Binder,SPOT peptide array binding signal intensity
1,B1,16.2
2,B2,293
3,B3,248

# Target: AgBem1-D1
# Assay: as above
# Outline: as §1
row,Binder,SPOT peptide array binding signal intensity
1,B1,66
2,B2,112
3,B3,136

# Target: AgBzz1-D1
# Assay: as above
# Outline: as §1
row,Binder,SPOT peptide array binding signal intensity
1,B1,49.5
2,B2,55.5
3,B3,18.5

# Target: AgBzz1-D2
# Assay: as above
# Outline: as §1
row,Binder,SPOT peptide array binding signal intensity
1,B1,14
2,B2,19
3,B3,96

# Target: AgCyk3
# Assay: as above
# Outline: as §1
row,Binder,SPOT peptide array binding signal intensity
1,B1,1
2,B2,11
3,B3,1

# Target: AgFus1
# Assay: as above
# Outline: as §1
row,Binder,SPOT peptide array binding signal intensity
1,B1,423
2,B2,98.5
3,B3,492

# Target: AgHof1
# Assay: as above
# Outline: as §1
row,Binder,SPOT peptide array binding signal intensity
1,B1,6.5
2,B2,34.5
3,B3,37.8

# Target: AgHse1
# Assay: as above
# Outline: as §1
row,Binder,SPOT peptide array binding signal intensity
1,B1,1310
2,B2,353
3,B3,1700

# Target: AgLsb1
# Assay: as above
# Outline: as §1
row,Binder,SPOT peptide array binding signal intensity
1,B1,2.75
2,B2,15
3,B3,9.75

# Target: AgLsb4
# Assay: as above
# Outline: as §1
row,Binder,SPOT peptide array binding signal intensity
1,B1,40
2,B2,151
3,B3,110

# Target: AgMyo5
# Assay: as above
# Outline: as §1
row,Binder,SPOT peptide array binding signal intensity
1,B1,0.25
2,B2,1.5
3,B3,1.5

# Target: AgNbp2
# Assay: as above
# Outline: as §1
row,Binder,SPOT peptide array binding signal intensity
1,B1,303
2,B2,654
3,B3,1950

# Target: AgRvs167
# Assay: as above
# Outline: as §1
row,Binder,SPOT peptide array binding signal intensity
1,B1,16.5
2,B2,6
3,B3,≤ 0

# Target: AgSho1
# Assay: as above
# Outline: as §1
row,Binder,SPOT peptide array binding signal intensity
1,B1,240
2,B2,12
3,B3,100

# Target: AgSla1-D1-D2
# Assay: as above
# Outline: as §1
row,Binder,SPOT peptide array binding signal intensity
1,B1,158
2,B2,288
3,B3,484

# Target: AgSla1-D3
# Assay: as above
# Outline: as §1
row,Binder,SPOT peptide array binding signal intensity
1,B1,9.5
2,B2,3.5
3,B3,18

# Target: CaAbp1-D1
# Assay: as above
# Outline: as §1
row,Binder,SPOT peptide array binding signal intensity
1,B1,617
2,B2,1050
3,B3,660

# Target: CaAbp1-D2
# Assay: as above
# Outline: as §1
row,Binder,SPOT peptide array binding signal intensity
1,B1,645
2,B2,639
3,B3,806

# Target: CaBbc1
# Assay: as above
# Outline: as §1
row,Binder,SPOT peptide array binding signal intensity
1,B1,142
2,B2,792
3,B3,1050

# Target: CaBem1-D1
# Assay: as above
# Outline: as §1
row,Binder,SPOT peptide array binding signal intensity
1,B1,102
2,B2,20
3,B3,184

# Target: CaBzz1-D1
# Assay: as above
# Outline: as §1
row,Binder,SPOT peptide array binding signal intensity
1,B1,49
2,B2,59
3,B3,90

# Target: CaBzz1-D2
# Assay: as above
# Outline: as §1
row,Binder,SPOT peptide array binding signal intensity
1,B1,42.5
2,B2,94
3,B3,104

# Target: CaCyk3
# Assay: as above
# Outline: as §1
row,Binder,SPOT peptide array binding signal intensity
1,B1,36
2,B2,211
3,B3,189

# Target: CaFus1
# Assay: as above
# Outline: as §1
row,Binder,SPOT peptide array binding signal intensity
1,B1,542
2,B2,126
3,B3,374

# Target: CaHof1
# Assay: as above
# Outline: as §1
row,Binder,SPOT peptide array binding signal intensity
1,B1,1
2,B2,2
3,B3,≤ 0

# Target: CaHse1
# Assay: as above
# Outline: as §1
row,Binder,SPOT peptide array binding signal intensity
1,B1,61
2,B2,175
3,B3,108

# Target: CaLsb1
# Assay: as above
# Outline: as §1
row,Binder,SPOT peptide array binding signal intensity
1,B1,≤ 0
2,B2,2.5
3,B3,≤ 0

# Target: CaLsb4
# Assay: as above
# Outline: as §1
row,Binder,SPOT peptide array binding signal intensity
1,B1,177
2,B2,1810
3,B3,330

# Target: CaMyo5
# Assay: as above
# Outline: as §1
row,Binder,SPOT peptide array binding signal intensity
1,B1,0.5
2,B2,12
3,B3,1.5

# Target: CaNbp2
# Assay: as above
# Outline: as §1
row,Binder,SPOT peptide array binding signal intensity
1,B1,812
2,B2,492
3,B3,4120

# Target: CaRvs167
# Assay: as above
# Outline: as §1
row,Binder,SPOT peptide array binding signal intensity
1,B1,42.3
2,B2,18.5
3,B3,19

# Target: CaRvs167-3
# Assay: as above
# Outline: as §1
row,Binder,SPOT peptide array binding signal intensity
1,B1,153
2,B2,38.2
3,B3,66

# Target: CaSho1
# Assay: as above
# Outline: as §1
row,Binder,SPOT peptide array binding signal intensity
1,B1,738
2,B2,56.5
3,B3,562

# Target: CaSla1-D1-D2
# Assay: as above
# Outline: as §1
row,Binder,SPOT peptide array binding signal intensity
1,B1,386
2,B2,558
3,B3,622

# Target: CaSla1-D3
# Assay: as above
# Outline: as §1
row,Binder,SPOT peptide array binding signal intensity
1,B1,99.8
2,B2,26.2
3,B3,12.2

# Target: ScAbp1
# Assay: as above
# Outline: as §1
row,Binder,SPOT peptide array binding signal intensity
1,B1,150
2,B2,43
3,B3,154

# Target: ScBbc1
# Assay: as above
# Outline: as §1
row,Binder,SPOT peptide array binding signal intensity
1,B1,10.5
2,B2,251
3,B3,185

# Target: ScBem1-D1
# Assay: as above
# Outline: as §1
row,Binder,SPOT peptide array binding signal intensity
1,B1,23
2,B2,14
3,B3,28.5

# Target: ScBzz1-D1
# Assay: as above
# Outline: as §1
row,Binder,SPOT peptide array binding signal intensity
1,B1,8.5
2,B2,9
3,B3,30.5

# Target: ScBzz1-D2
# Assay: as above
# Outline: as §1
row,Binder,SPOT peptide array binding signal intensity
1,B1,9
2,B2,12
3,B3,8

# Target: ScCyk3
# Assay: as above
# Outline: as §1
row,Binder,SPOT peptide array binding signal intensity
1,B1,49
2,B2,216
3,B3,109

# Target: ScFus1
# Assay: as above
# Outline: as §1
row,Binder,SPOT peptide array binding signal intensity
1,B1,516
2,B2,54.5
3,B3,402

# Target: ScHof1
# Assay: as above
# Outline: as §1
row,Binder,SPOT peptide array binding signal intensity
1,B1,1
2,B2,≤ 0
3,B3,1.25

# Target: ScHse1
# Assay: as above
# Outline: as §1
row,Binder,SPOT peptide array binding signal intensity
1,B1,1390
2,B2,409
3,B3,2480

# Target: ScLsb1
# Assay: as above
# Outline: as §1
row,Binder,SPOT peptide array binding signal intensity
1,B1,32.5
2,B2,25.8
3,B3,65

# Target: ScLsb2
# Assay: as above
# Outline: as §1
row,Binder,SPOT peptide array binding signal intensity
1,B1,2
2,B2,45
3,B3,12

# Target: ScLsb3
# Assay: as above
# Outline: as §1
row,Binder,SPOT peptide array binding signal intensity
1,B1,1300
2,B2,1410
3,B3,1470

# Target: ScLsb4
# Assay: as above
# Outline: as §1
row,Binder,SPOT peptide array binding signal intensity
1,B1,42
2,B2,140
3,B3,35

# Target: ScMyo3
# Assay: as above
# Outline: as §1
row,Binder,SPOT peptide array binding signal intensity
1,B1,≤ 0
2,B2,4.25
3,B3,20

# Target: ScMyo5
# Assay: as above
# Outline: as §1
row,Binder,SPOT peptide array binding signal intensity
1,B1,≤ 0
2,B2,7.75
3,B3,8.75

# Target: ScNbp2
# Assay: as above
# Outline: as §1
row,Binder,SPOT peptide array binding signal intensity
1,B1,485
2,B2,620
3,B3,4200

# Target: ScPex13
# Assay: as above
# Outline: as §1
row,Binder,SPOT peptide array binding signal intensity
1,B1,18
2,B2,88.8
3,B3,23.5

# Target: ScRvs167
# Assay: as above
# Outline: as §1
row,Binder,SPOT peptide array binding signal intensity
1,B1,216
2,B2,129
3,B3,46.5

# Target: ScSho1
# Assay: as above
# Outline: as §1
row,Binder,SPOT peptide array binding signal intensity
1,B1,1520
2,B2,196
3,B3,984

# Target: ScSla1-D1-D2
# Assay: as above
# Outline: as §1
row,Binder,SPOT peptide array binding signal intensity
1,B1,222
2,B2,372
3,B3,1340

# Target: ScSla1-D3
# Assay: as above
# Outline: as §1
row,Binder,SPOT peptide array binding signal intensity
1,B1,70.5
2,B2,22.2
3,B3,7

# Target: SpAbp1-D1
# Assay: as above
# Outline: as §1
row,Binder,SPOT peptide array binding signal intensity
1,B1,714
2,B2,426
3,B3,313

# Target: SpBbc1
# Assay: as above
# Outline: as §1
row,Binder,SPOT peptide array binding signal intensity
1,B1,0.5
2,B2,31
3,B3,50.5

# Target: SpBzz1-D1
# Assay: as above
# Outline: as §1
row,Binder,SPOT peptide array binding signal intensity
1,B1,124
2,B2,250
3,B3,352

# Target: SpBzz1-D2
# Assay: as above
# Outline: as §1
row,Binder,SPOT peptide array binding signal intensity
1,B1,0.5
2,B2,1.5

# Target: SpCyk3
# Assay: as above
# Outline: as §1
row,Binder,SPOT peptide array binding signal intensity
1,B1,16
2,B2,10.5

# Target: SpHof1
# Assay: as above
# Outline: as §1
row,Binder,SPOT peptide array binding signal intensity
1,B1,285
2,B2,81

# Target: SpHof1-2
# Assay: as above
# Outline: as §1
row,Binder,SPOT peptide array binding signal intensity
1,B1,101
2,B2,18.8

# Target: SpHof1-3
# Assay: as above
# Outline: as §1
row,Binder,SPOT peptide array binding signal intensity
1,B1,618
2,B2,169

# Target: SpHse1
# Assay: as above
# Outline: as §1
row,Binder,SPOT peptide array binding signal intensity
1,B1,690
2,B2,75.2

# Target: SpLsb1
# Assay: as above
# Outline: as §1
row,Binder,SPOT peptide array binding signal intensity
1,B1,1.5
2,B2,73.8

# Target: SpLsb4
# Assay: as above
# Outline: as §1
row,Binder,SPOT peptide array binding signal intensity
1,B1,484
2,B2,2350

# Target: SpMyo1
# Assay: as above
# Outline: as §1
row,Binder,SPOT peptide array binding signal intensity
1,B1,2.5
2,B2,7.75

# Target: SpNbp2
# Assay: as above
# Outline: as §1
row,Binder,SPOT peptide array binding signal intensity
1,B1,437
2,B2,267

# Target: SpPex13
# Assay: as above
# Outline: as §1
row,Binder,SPOT peptide array binding signal intensity
1,B1,22
2,B2,12

# Target: SpRvs167
# Assay: as above
# Outline: as §1
row,Binder,SPOT peptide array binding signal intensity
1,B1,159
2,B2,26.8

# Target: SpSla1-D1-D2
# Assay: as above
# Outline: as §1
row,Binder,SPOT peptide array binding signal intensity
1,B1,14
2,B2,≤ 0

# Target: SpSla1-D3
# Assay: as above
# Outline: as §1
row,Binder,SPOT peptide array binding signal intensity
1,B1,18.5
2,B2,6
